Reference: PubChem BioAssay
Records with an inconclusive call do not appear. Activity calls are given as the source filed them.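 How the source made its calls, unless noted: active means viability at or below 30% in both replicate assays; inconclusive means viability at or below 30% in just one of the two assays; inactive means the rest.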

What was measured:
[1] = Her2 expression decrease, cell viability multiplex – SKBR3 breast tumor cells, AlphaScreen, ATP viability, primary screen (AID 461;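 active means Her2 level under about 52% in both replicate screens, with viability over 70% of control, limit read from the data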;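 on Her2 level: lower value means less Her2 protein in the cells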;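 on viability: percent of carrier control wells set as 100% viability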); conditions: SKBR3 Her2 protein level, 18-24 h, measured here: SKBR3 viability, ATP luminescence, at 10 µM
[2] = target: Receptor tyrosine-protein kinase erbB-2 (Homo sapiens) (UniProt P04626); assay: as above; conditions: 18-24 h, at 10 µM, stronger effect = lower value
[3] = reduced viability of SK-BR-3 breast cancer cells – cell-based, 24 h, human, pilot screen (AID 572;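 active means viability at or below 10% of carrier control in both of two separate runs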;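 further: compound exposure lasted between 18 and 24 h rather than exactly 24 h; 100% = carrier-treated control wells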); conditions: SK-BR-3 viability, CellTiter-Glo luminescence, at 10 µM, stronger effect = lower value
[4] = HUVEC growth inhibition – cell-based, human, primary screen (AID 575); conditions: HUVEC proliferation, CellTiter-Glo luminescence, 72 h; at 10 µM; stronger effect = lower value;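 further: 100% = median of untreated cell wells with 0.1% DMSO on each plate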
[5] = H69AR cell proliferation blockers – human, duplicate replicates, primary screen (AID 580;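 active means viability at or under a set limit in both replicates, limit being median viability minus 3 SD, cut at about 48% in these data, passing the limit was not always enough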;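 further: 100% = mean luminescence of untreated wells and 0% = no signal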); conditions: H69AR lung tumor cells viability, ATP luminescence, 72 h; at 10 µM; stronger effect = lower value
[6] = MRP1 drug-resistance reversers in H69AR cells – cell-based, doxorubicin co-treatment, pilot screen (AID 601;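 active means viability loss from added drug above about 55%, and viability with drug at most 40%, in both replicates, limit read from the data, passing the limit was not always enough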); conditions: CellTiter-Glo, 72 h, at 10 µM; for differential viability (reversal): stronger effect = higher value
[7] = yeast transport mutant growth inhibition pilot in 384-well plates, post-Golgi transport modulator project (AID 636; in the data active means inhibition above about 31%); conditions: absorbance 615 nm, about 18 h, stronger effect = higher value
[8] = growth suppression of yeast trafficking mutant, preliminary HTS, modulators of trafficking downstream of Golgi apparatus project, 1536-format plate, OD 615 nm (AID 637; in the data active means inhibition above about 30%); conditions: yeast transport mutant growth, absorbance 615 nm, 18 h; stronger effect = higher value
[9] = S. cerevisiae growth inhibition in permissive medium (OD615), pilot counter-assay for S. cerevisiae lifespan shortening project, permissive growth control (AID 705;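 active means growth inhibition above 25% in both replicates, a cutoff set 3 SD above the mean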); conditions: OD615, 24 h, at 10 µM, stronger effect = higher value
[10] = S. cerevisiae growth inhibition in restrictive medium, OD615, pilot screen, restrictive growth control, yeast lifespan reduction project (AID 706;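 active means growth inhibition above a set limit, 3 SD over mean compound inhibition, in both replicates, cut at about 43% in these data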;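 further: modified DeaD lifespan yeast strain shifted to restrictive glucose medium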); conditions: OD615, 48 h, at 10 µM, stronger effect = higher value
[11] = doxorubicin toxicity protection in MRP-1 cells – H69AR cells, CellTiter-Glo, duplicate, MRP-1 activator project, pilot screen (AID 807;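 active means viability increase at or above a cutoff of the median across tested compounds plus 3 SD, cut at about 8.5% in these data, passing the limit was not always enough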;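 further: compound pretreatment 18-22 h then 72 h combined with doxorubicin; 0% = doxorubicin alone and 100% = vehicle without doxorubicin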); conditions: H69AR viability with doxorubicin, CellTiter-Glo luminescence; at 10 µM; stronger effect = higher value
[12] = viability of HCT116 without oncogenic beta-catenin – human colon tumor cells, pilot screen (AID 823;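 active means cell viability at or below a set limit in both duplicate runs, the limit being the all-compound median minus 4 SD, cut at about 23% in these data, passing the limit was not always enough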;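 further: 0% = wells killed by 20 µM Hyamine and 100% = untreated DMSO cell wells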); conditions: HCT116 beta-catenin knockout viability, CellTiter-Glo, 60 h; at 10 µM; stronger effect = lower value
[13] = viability of PTEN-null HCT116 cells – cell-based, HCT116 clonal line, CellTiter-Glo, pilot screen (AID 824;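 active means viability at or below 27.92% in each of two runs, the all-compound median minus 4 SD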;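 further: 0% = 20 µM Hyamine control and 100% = vehicle cell control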); conditions: HCT116 PTEN-deleted viability, 60 h, at 10 µM, stronger effect = lower value
[14] = RAM pathway blockade in budding yeast – dse1pr::URA3 reporter, 5-FOA selection, pilot screen (AID 869;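 active means inhibition over a set limit, the all-compound mean plus 3 SD, in both replicate runs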;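 further: 0% = DMSO wells with no growth and 100% = 10 µM 1-NA-PP1 with full growth; RAM network block rescues cells from 5-FOA so hits raise OD615 growth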); conditions: S. cerevisiae dse1pr::URA3 5-FOA growth, OD615, 2 d; at 10 µM; stronger effect = higher value; strain carries analog-sensitive mutant Cbk1 kinase
[15] = H69AR cells + 2 uM doxorubicin, measured here: viability with 2 uM doxorubicin, stronger effect = lower value
[16] = H69AR cells, compound alone cytotoxicity

Sequence of Receptor tyrosine-protein kinase erbB-2 (Homo sapiens) (P04626 whole entry, looked up): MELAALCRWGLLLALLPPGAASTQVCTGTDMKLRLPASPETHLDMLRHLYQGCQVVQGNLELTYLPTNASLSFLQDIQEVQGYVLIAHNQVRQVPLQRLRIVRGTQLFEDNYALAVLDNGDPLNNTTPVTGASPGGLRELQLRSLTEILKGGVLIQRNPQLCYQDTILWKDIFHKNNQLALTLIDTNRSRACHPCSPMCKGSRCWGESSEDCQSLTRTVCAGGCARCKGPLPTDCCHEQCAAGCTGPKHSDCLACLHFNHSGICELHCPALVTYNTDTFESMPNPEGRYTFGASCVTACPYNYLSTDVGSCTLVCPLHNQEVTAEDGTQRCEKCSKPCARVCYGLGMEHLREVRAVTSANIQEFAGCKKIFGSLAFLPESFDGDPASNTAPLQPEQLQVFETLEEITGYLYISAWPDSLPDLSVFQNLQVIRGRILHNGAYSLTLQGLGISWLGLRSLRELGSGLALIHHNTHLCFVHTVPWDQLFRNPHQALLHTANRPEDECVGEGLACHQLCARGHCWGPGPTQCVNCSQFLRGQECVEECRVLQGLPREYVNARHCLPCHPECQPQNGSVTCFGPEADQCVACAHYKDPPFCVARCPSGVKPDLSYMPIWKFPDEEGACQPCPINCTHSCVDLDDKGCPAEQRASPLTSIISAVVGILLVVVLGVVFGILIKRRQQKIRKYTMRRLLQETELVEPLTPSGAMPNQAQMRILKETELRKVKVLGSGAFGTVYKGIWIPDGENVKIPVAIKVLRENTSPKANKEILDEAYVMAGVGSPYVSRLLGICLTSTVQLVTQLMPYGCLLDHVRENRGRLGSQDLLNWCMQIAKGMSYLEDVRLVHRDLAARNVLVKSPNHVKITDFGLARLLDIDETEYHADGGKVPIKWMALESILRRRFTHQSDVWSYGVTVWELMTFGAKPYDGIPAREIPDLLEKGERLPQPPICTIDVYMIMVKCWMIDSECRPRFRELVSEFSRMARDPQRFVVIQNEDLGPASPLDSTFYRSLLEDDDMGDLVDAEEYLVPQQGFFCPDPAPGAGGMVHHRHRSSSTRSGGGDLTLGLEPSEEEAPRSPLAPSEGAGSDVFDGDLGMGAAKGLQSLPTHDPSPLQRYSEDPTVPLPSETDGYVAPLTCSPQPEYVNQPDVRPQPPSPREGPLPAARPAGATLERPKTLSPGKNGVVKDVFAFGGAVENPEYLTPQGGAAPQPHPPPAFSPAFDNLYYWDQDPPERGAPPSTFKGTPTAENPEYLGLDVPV

Compound | viability [1] [%] | Her2 level [2] | viability [3] | viability [4] | viability [5] | differential viability (reversal) ([6]; H69AR cells + 2 uM doxorubicin) | viability [6, 15] [%] | viability [6, 16] [%] | inhibition [7] | inhibition [8] | growth inhibition [9] | growth inhibition [10] | viability increase [11] | viability [12] | viability [13] | inhibition [14]
CC12COC3(C(=O)Nc4ccc(Cl)cn4)CC1CCC32C (configuration not stated) | 72 | 112% (inactive) | 72% (inactive) | 82.9% (inactive) | 94.6% (inactive) | 9.46% (inactive) | 85.1 | 94.6 | 0% (inactive) | -10% (inactive) | -15.9% (inactive) | -9.37% (inactive) | -0.46% (inactive) | 85.3% (inactive) | 85.7% (inactive) | 0.735% (inactive)
Clc1ccc(C2Nc3ccccc3-n3cccc32)cc1 (configuration not stated) | 92 | 82% (inactive) | 92% (inactive) | 60.8% (inactive) | 66.7% (inactive) | -9.2% (inactive) | 75.9 | 66.7 | -3.87% (inactive) | 7% (inactive) | -26% (inactive) | -13.6% (inactive) | -4.67% (inactive) | 82.8% (inactive) | 81.3% (inactive) | 3.41% (inactive)
CCOC(=O)c1sc2nc(SCC(=O)NCc3ccco3)n(Cc3ccccc3)c(=O)c2c1C | 90.5 | 84% (inactive) | 90.5% (inactive) | 82% (inactive) | – | 13% (inactive) | 33 | 46 | -5.68% (inactive) | 0.98% (inactive) | – | – | – | – | – | –
O=c1[nH]c(=O)n([C@H]2C[C@H](O)[C@@H](CO)O2)cc1F | 89 | 74% (inactive) | 89% (inactive) | 51.3% (inactive) | – | -40.6% (inactive) | 57 | 16.4 | – | – | – | – | – | – | – | –
CCOC(=O)c1sc(NC(=O)CSc2nnc(-c3ccco3)n2CC)c(C(=O)OCC)c1C | 101 | 71% (inactive) | 101% (inactive) | 77.5% (inactive) | 74.2% (inactive) | – | – | – | -0.66% (inactive) | -0.32% (inactive) | – | – | – | – | – | –
COc1ccc(/C=N/n2cnnc2SCc2ccc(OC)cc2)cc1 | 83.5 | 90.5% (inactive) | 83.5% (inactive) | 87.6% (inactive) | 89.9% (inactive) | -6.8% (inactive) | 96.7 | 89.9 | 0% (inactive) | 4% (inactive) | 4.08% (inactive) | 30.7% (inactive) | 3.56% (inactive) | 90.6% (inactive) | 93.9% (inactive) | 2.4% (inactive)
O=C(NCc1nnc(SCC(=O)N2CCC(Cc3ccccc3)CC2)o1)c1ccccc1F | 85 | 96.5% (inactive) | 85% (inactive) | 74.5% (inactive) | 98.8% (inactive) | 3.91% (inactive) | 94.8 | 98.8 | 1.6% (inactive) | 3.11% (inactive) | 5.21% (inactive) | 17.2% (inactive) | -0.76% (inactive) | 90.2% (inactive) | 92.2% (inactive) | 1.69% (inactive)
Cc1[nH]c2ccccc2c1Cc1nnc(SCC(=O)NCc2ccco2)o1 | 93 | 93% (inactive) | 93% (inactive) | 97.5% (inactive) | 93.7% (inactive) | 8% (inactive) | 85.7 | 93.7 | 1.6% (inactive) | -2.17% (inactive) | -12.4% (inactive) | 12.7% (inactive) | -3.96% (inactive) | 103% (inactive) | 95.5% (inactive) | 2.85% (inactive)
CCOC(=O)c1c(C)[nH]c(C(=O)COC(=O)c2ccc(F)c(S(=O)(=O)N3CCOCC3)c2)c1C | 88.5 | 79.5% (inactive) | 88.5% (inactive) | 62.4% (inactive) | – | 11.4% (inactive) | 52.5 | 63.9 | -5.47% (inactive) | -1.97% (inactive) | – | – | – | – | – | –
CC[C@]1(O)C[C@@H]2CN(CCc3c([nH]c4ccccc34)[C@@](C(=O)OC)(c3cc4c(cc3OC)N(C)[C@H]3[C@@](O)(C(=O)OC)[C@H](OC(C)=O)[C@]5(CC)C=CCN6CC[C@]43[C@@H]65)C2)C1 | 108 | 78.5% (inactive) | 108% (inactive) | 10.5% (active) | – | -38.2% (inactive) | 55.7 | 17.5 | – | – | – | – | – | – | – | –
O=C(C1CCN(c2nnc(-n3cccc3)s2)CC1)N1CCN(Cc2ccc3c(c2)OCO3)CC1 | 78.5 | 80.5% (inactive) | 78.5% (inactive) | 105% (inactive) | 82% (inactive) | -3.6% (inactive) | 85.6 | 82 | 3.59% (inactive) | 1.67% (inactive) | 10.4% (inactive) | 10.1% (inactive) | -0.09% (inactive) | 59.1% (inactive) | 64.8% (inactive) | 2.78% (inactive)
O=C(Oc1cc2oc(=O)c3c(c2cc1Cl)CCCC3)c1ccco1 | 82 | 87% (inactive) | 82% (inactive) | 89.6% (inactive) | 80.2% (inactive) | -13.1% (inactive) | 93.2 | 80.2 | 1.28% (inactive) | -4% (inactive) | -14.7% (inactive) | -13.7% (inactive) | -3.67% (inactive) | 108% (inactive) | 104% (inactive) | 1.97% (inactive)
CN1CCc2c(sc3c2c(=O)n(-c2ccccc2)c2nnc(SCc4ccc(F)cc4)n32)C1 | 82 | 94.5% (inactive) | 82% (inactive) | 109% (inactive) | 102% (inactive) | – | – | – | -1.95% (inactive) | 0.79% (inactive) | – | – | – | – | – | –
O=C(COC(=O)c1cnccn1)c1ccc(OC(=O)c2ccccc2)cc1 | 104 | 100% (inactive) | 104% (inactive) | 87.8% (inactive) | 96.2% (inactive) | -2.16% (inactive) | 98.3 | 96.2 | -1.67% (inactive) | 5.67% (inactive) | -19.2% (inactive) | -15.1% (inactive) | -0.85% (inactive) | 93.3% (inactive) | 95.2% (inactive) | 2.84% (inactive)
Fc1ccc(C2C3=C(Nc4ncnn42)c2ccccc2OC3c2ccncc2)cc1 (configuration not stated) | 85.5 | 85.5% (inactive) | 85.5% (inactive) | 86.7% (inactive) | 78.8% (inactive) | – | – | – | -2.11% (inactive) | -3.71% (inactive) | – | – | – | – | – | –
Cn1cccc1Cc1nnc(SCC(=O)N2CCOCC2)n1-c1ccc(F)cc1 | 88.5 | 104% (inactive) | 88.5% (inactive) | 106% (inactive) | 99.7% (inactive) | 11.4% (inactive) | 88.3 | 99.7 | -6.93% (inactive) | 0.33% (inactive) | 5.02% (inactive) | 19.7% (inactive) | -1.33% (inactive) | 102% (inactive) | 94.3% (inactive) | -0.47% (inactive)
